High-throughput results: PubChem BioAssay, several laboratories
Rows were chosen to be rich in hits. Some 2.3% of all compounds tested hit in one or more screens of this group.
V-ATPase pHluor – alters yeast V-ATPase proton transport. hit rate 0.37% among 350,000. S. cerevisiae, pHLuorin cytosolic pH fluorescence. response, % at 10 µM; in the data active means response mostly above about 7.3%, no sharp cut-off; inactive means mostly below about 5.4%; further: actives read high
ADAM10 inh – inhibitors of human ADAM10; recombinant ADAM10, EDANS/DABCYL FRET peptide cleavage, 3 h; inhibition, % at 7 µM; hit rate 0.62% among 370,000;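 active means inhibition above a per-campaign cutoff equal to the mean of compounds falling between control-based bounds plus 3 SD, cut at about 20% in these data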;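 further: 0% = DMSO wells while the 100% control is not disclosed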
Target sequence (O14672 214-748 limits assumed): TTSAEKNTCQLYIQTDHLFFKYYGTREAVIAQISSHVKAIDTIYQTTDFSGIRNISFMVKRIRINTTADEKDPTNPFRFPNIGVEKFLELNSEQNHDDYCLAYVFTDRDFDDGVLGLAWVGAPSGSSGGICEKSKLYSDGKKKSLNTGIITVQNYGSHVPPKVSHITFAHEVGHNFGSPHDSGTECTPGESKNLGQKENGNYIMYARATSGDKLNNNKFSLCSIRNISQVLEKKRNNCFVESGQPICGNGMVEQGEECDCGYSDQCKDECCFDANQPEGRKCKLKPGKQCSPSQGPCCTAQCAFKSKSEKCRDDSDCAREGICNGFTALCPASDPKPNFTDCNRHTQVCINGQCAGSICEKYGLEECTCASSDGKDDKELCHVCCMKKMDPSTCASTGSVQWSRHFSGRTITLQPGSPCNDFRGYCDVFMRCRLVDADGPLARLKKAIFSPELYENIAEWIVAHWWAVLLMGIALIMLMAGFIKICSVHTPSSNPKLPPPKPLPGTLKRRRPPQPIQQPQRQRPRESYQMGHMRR
ADAM17 inh – inhibits human ADAM17; P78536; AID 720648; hit rate 0.83% among 370,000; recombinant ADAM17, EDANS/DABCYL FRET peptide cleavage; inhibition, % at 6.95 µM;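 active means inhibition above the mean of compounds lying between control limits plus 3 SD, set per campaign, cut at about 8.5% in these data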;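 further: 0% = DMSO-only wells as the low control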
KLK7 zymogen act – proKLK7 (human) activation, primary screen; P49862; hit rate 0.9% among 370,000; AID 652039; activation, % at 7 µM; purified proKLK7, EDANS-DABCYL substrate fluorescence; 100% is mature enzyme control, 0% vehicle;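 active means activation above the mean of all tested compounds plus 3 SD, computed per campaign excluding outliers beyond control limits, cut at about 13% in these data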
proKLK7 act conf – proKLK7 activation, confirmation; purified proKLK7, EDANS-DABCYL substrate fluorescence; scaled: vehicle 0, mature enzyme 100; activation, % at 7 µM; hit rate 68% among 3,200; AID 686949; shares compounds with KLK7 zymogen act;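 active means activation, as change over the incubation, above the mean of all tested compounds plus 3 SD, cut at about 13% in these data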
EDANS interfere – fluorescence interference counter-screen for KLK7 activators. EDANS-DABCYL substrate fluorescence interference, no enzyme, 4 h; solvent 0%, active enzyme control 100%. activation, % at 7 µM. AID 686952. hit rate 80% among 3,200. shares compounds with KLK7 zymogen act;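 active means activation above the all-compound mean plus 3 SD, ignoring values outside control-based bounds, cut at about 4.8% in these data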;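 further: value is the 4 h activation minus the activation read at time zero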
K7 EDANS ctr – EDANS fluorescence interference in dose response, no enzyme | shares compounds with KLK7 zymogen act | EDANS-DABCYL peptide fluorescence interference | EC50, µM | hit rate 20% among 250;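 active means compounds that raise the fluorescence signal in this interference counterscreen, with EC50 at or below 10 µM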;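 further: intact quenched peptide substrate alone read at 355 nm excitation and 520 nm emission; signal is fluorescence gain from T0 to T4 after four hours at room temperature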
* hit, by the source's call; i = inactive; x = no result shown.

SMILES	V-ATPase pHluor	ADAM10 inh	ADAM17 inh	KLK7 zymogen act	proKLK7 act conf	EDANS interfere	others
CCOC(=O)NN1C(=O)c2ccccc2NC1c1ccc(OC)cc1 (stereo not given)	0	i	i	36*	20*	23*
O=S(=O)(c1ccc(-c2cn3ccccc3n2)cc1)N1CCOCC1	-1	i	i	16*	19*	16*	K7 EDANS ctr=>70
NC(=O)c1ncn([C@@H]2O[C@H](C(=O)N[C@H](Cc3ccccc3)C(=O)N3CCN(CC(=O)Nc4ccccn4)CC3)[C@@H](O)[C@H]2O)n1	x	-10	-2	0	x	x
COc1ccc2c(C)c(Cl)c(=O)oc2c1	-2	i	i	7	x	x
CN(C)c1ccc(C2C=C(c3ccc(Cl)cc3OC(F)F)Nc3ncnn32)cc1 (stereo not given)	4	-25	-4	2	x	x
COc1ccc(NC(=O)c2sc3nc(-c4cccnc4)ccc3c2N)cc1	-6	-6	-3	0	x	x
O=[N+]([O-])c1ccc(Sc2nc3ccccc3[nH]2)c(Cl)c1	x	-2	-1	-1	x	x
CCOC(=O)C1CCN(C(=O)Nc2ccc3nc(C)c(C)nc3c2)CC1	0	i	-478	23*	46*	53*
O=C(Nc1c(-c2ccccc2)nc2ncccn12)C1CC1	x	i	-237	28*	28*	34*
COC(=O)[C@]12C[C@H](CC(=O)NCc3ccccc3)C(=O)N(Cc3ccccc3)C1=C[C@H](C1CCCC1)O[C@@H]2C	x	6	1	0	x	x
Nc1ccc2nc(-c3cc(Cl)c(N)c(Cl)c3)[nH]c2c1	-6	i	-154	24*	21*	13*	K7 EDANS ctr=>70
COc1ccc(C(=O)/C=C/c2ccc(O)cc2)cc1	1	-105	-20	18*	4	5.5*
CN1c2ccccc2-c2nc3ccccc3n2C1c1ccccn1 (stereo not given)	1	i	i	34*	7	3
CC(C)(C)c1ccc(S(=O)(=O)NCC2CCN(C(=O)C(=O)c3cccs3)CC2)cc1	x	1	-1	1	x	x
CC(=O)N1CCc2cc(S(=O)(=O)NC3CCN(C(=O)C(C)(C)C)CC3)ccc21	x	-2	-4	0	x	x
COC(=O)[C@]12C[C@H](CC(=O)NCC3CCCCC3)C(=O)N(Cc3ccc4c(c3)OCO4)C1=C[C@H](C(C)C)O[C@@H]2C1CC1	x	2	0	1	x	x
CCCCN(CCCC)CC(O)c1cc(Cl)cc2c1-c1ccc(Cl)cc1/C2=C/c1ccc(Cl)cc1 (stereo not given)	x	5	6	-1	x	x
Nc1ccc2nc3c(c(Cl)c2c1)CCCC3	-5	-194	-65	14*	1	1
COc1cccc(C2Nc3ccc4ccccc4c3C3=C2C(=O)CC(C)(C)C3)c1OCC(=O)O (stereo not given)	-6	i	i	26*	11	5.4*
CCCCN(CC)CCCNC(=O)c1cc2c(=O)[nH]c3ccccc3c2s1	-4	i	-210	15*	9	6.2*
C[C@H]1C(c2ccc(F)cc2)=NN(c2ccccc2)[C@@H]1CO	1	i	-478	23*	-13	-26
CN(CCOc1ccc(Cl)cc1)C(=O)CNS(=O)(=O)c1ccc(N(C)C)c([N+](=O)[O-])c1	4	-5	-3	0	x	x
Cc1c(CC(=O)N2CCN(C(=O)C3COc4ccccc4O3)CC2)c(=O)oc2cc(O)c(Cl)cc12 (stereo not given)	0	i	i	89*	64*	64*
CN(C)Cc1c(O)ccc2c(-c3ccccc3)cc(=O)oc12	-1	-126	-48	13*	26*	25*
COc1ccc(CNC(=O)C[C@H]2C[C@H](C(=O)N(C(C)C)C(C)C)[C@@]3(C)c4[nH]c5cc(-c6ccco6)ccc5c4CCN3C2=O)cc1OC	-2	-296	-83	13*	12	10*
SMILES	V-ATPase pHluor	ADAM10 inh	ADAM17 inh	KLK7 zymogen act	proKLK7 act conf	EDANS interfere	others
O=C(Nc1ccccc1-c1nc2ccccc2[nH]1)c1ccc(N2C(=O)CCC2=O)cc1	0	-12	-2	0	x	x
CCCNc1nc2nc3ccccn3c(=O)c2cc1C(=O)NCCN1CCOCC1	-7	i	-377	26*	21*	20*
Nc1c(C(=O)NCCN2CCOCC2)c2nc3ccccc3nc2n1-c1ccccc1	2	i	i	28*	8	9.1*
CN(C)S(=O)(=O)N1C(=O)c2ccccc2C1=O	-2	-3	4	0	x	x
N=c1c(C(=O)NC2CCCC2)cc2c(=O)n3ccccc3nc2n1CCCN1CCOCC1	4	i	-355	26*	-24	-17
COc1ccc(OC)c(/C=C/C(=O)NCCc2nc3ccccc3[nH]2)c1	-4	i	-363	49*	37*	-31	K7 EDANS ctr=>69
Cc1ccc(-c2ccc(CN3C(C)C(=O)N(Cc4cn(CCC5OCCO5)nn4)CCS3(=O)=O)cc2)cc1 (stereo not given)	0	-6	3	0	x	x
CCOC(=O)Nc1ccc2c(COC(=O)CNS(=O)(=O)c3cccc(Br)c3)cc(=O)oc2c1	0	i	-438	15*	30*	34*
COC(=O)c1cc(=O)c2cccc(OC)c2[nH]1	3	i	-320	196*	77*	77*
COc1ccc(NC(=O)c2cc3ccccc3cc2OC)cc1	-5	0	-1	-5	x	x
CCC(N=c1cc(-c2ccc(OC)cc2)oc2ccc(C)cc12)C(=O)O (stereo not given)	0	i	i	36*	61*	72*
CCC(C)Nc1cc(C)c(C#N)c2nc3ccccc3n12 (stereo not given)	-2	i	i	26*	-1	3
CCCNC(=S)Nc1ccc2nc(-c3ccccn3)c(-c3ccccn3)nc2c1	-2	-336	-79	16*	44*	54*
OC1c2cc(Cl)ccc2-c2c(Cl)cc(Cl)cc21 (stereo not given)	1	2	1	0	x	x
CCN(CC)Cc1c(O)ccc2c(=O)c(-c3ccccc3OC)coc12	6	i	i	85*	51*	74*
N#CC1=C(N)Oc2cc(N)ccc2C1c1ccccc1Cl (stereo not given)	-2	-233	-77	20*	4	5.8*
Cc1sc2nc(SCC(=O)NCCO)n(C)c(=O)c2c1C	4	3	1	0	x	x
O/N=C/c1ccccc1OCc1ccccc1F	1	2	6	1	x	x
O=C(NCCc1c[nH]c2ccccc12)OCc1cn(-c2ccc(Cl)cc2)nn1	x	-7	-3	1	x	x
